Bioassay records as filed in PubChem BioAssay.
An excerpt weighted towards active compounds, which were near 7.3% of everything screened.
FMDV antiviral: antivirals against foot and mouth disease virus | AID 1159524 | Potency, µM (doses to about 57.9 µM), hits mostly inhibitors | 410,000 compounds, 1.2% hits | FMDV antiviral cell-based qHTS; calls by dose curve; tested in HEK293T cells; also: read-out not given here; nearly all actives have a fitted effect of over 45% in size
VACV mCherry inh: vaccinia inhibition (mCherry reporter). AID 720579. 310,000 compounds, 0.63% hits. Potency, µM (top dose mostly 36.5 µM), most hits filed as inhibitors. Vaccinia virus mCherry reporter infection, fluorescence; calls by dose curve; tested in A549 cells; also: nearly all actives have a fitted effect of over 35% in size
HCMV antiviral: inhibitors of human cytomegalovirus | HFF cells, HCMV-luciferase reporter, 72 h; active compounds read low | activity change, negative = inhibition, % at 57.5 µM | 410,000 compounds, 4.5% hits; in the data active = activity change below about -60%; inconclusive = no clear call, values can overlap the other calls; inactive = above about -39%
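Luciferase read-out from HCMV-luciferase-infected HFFs (MOI 1 PFU/cell) 72 h post infection at 37C; compounds added after 16 h cell attachment; activity normalized between buffer-only basal and Salinomycin (10uM) inhibitor controls.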
HCV inhibitor: HCV inhibition; 340,000 compounds, 3.4% hits; AID 651820; Potency, µM (highest dose often 41.8 µM), hits mostly inhibitors; Huh7.5.1 HCVcc-Cre infection, luciferase reporter, 44 h; active = well fitted inhibition curve with a large enough effect; inconclusive = small, poorly fitted or top-dose-only effect, or another doubt; inactive = no such curve, though single readings can be large or run the other way
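Compounds are dispensed onto cells plated 4 h earlier at 1,000 per well, with HCVcc-Cre virus (about 0.5 moi) added next. Following 44 h of culture, luminescent signal is measured for 15 sec after 15 min with substrate at room temperature.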
VACV Venus inh: inhibitors of vaccinia virus (Venus reporter). Vaccinia virus Venus reporter expression, fluorescence. Potency, µM (series often up to 36.5 µM), most hits filed as inhibitors. 330,000 compounds, 0.46% hits; calls by dose curve; tested in A549 cells; also: nearly all actives have a fitted effect of over 30% in size
Large screens that a line does not name were inactive.

CC(=O)c1cccc(NC(=S)N2CCN(CCN3C(=O)c4cccc5cccc(c45)C3=O)CC2)c1	HCMV antiviral -79, HCV inhibitor inconclusive
Cc1cccc(NS(=O)(=O)c2ccc(C)c(C(=O)NCc3ccccn3)c2)c1	HCV inhibitor inconclusive
COCCn1c(SCC(=O)Nc2cc(C)on2)nc2ccccc2c1=O	none (no result: VACV mCherry inh, VACV Venus inh)
COc1ccc(NC(=O)CN2c3cccc4cccc(c34)S2(=O)=O)c(OC)c1	HCV inhibitor inconclusive
Cc1ccc(NC(=O)Cn2nc(N3CCN(c4ccccc4)CC3)ccc2=O)cc1F	none (no result: HCV inhibitor)
Cc1ccc(NC(=O)CN2C(=O)NC(Cc3c[nH]c4ccccc34)C2=O)cc1S(=O)(=O)N1CCCCC1 (configuration not stated)	FMDV antiviral inconclusive, VACV mCherry inh inconclusive, HCV inhibitor 11.2µM
O=C(NCC1CC1)Nc1ccc(Cl)cc1	HCMV antiviral -94.5 (no result: VACV mCherry inh, VACV Venus inh)
COc1ccc(Cn2c(C(=O)O)c(CNCc3ccc(SC)cc3)c3ccc(OC)cc32)cc1	FMDV antiviral inconclusive, HCMV antiviral -91, VACV Venus inh inconclusive (no result: HCV inhibitor)
CCCc1c(-c2ccccc2Br)ncn1Cc1ccccc1OC	FMDV antiviral inconclusive, HCMV antiviral -73 (no result: HCV inhibitor)
CC(C)(C)OC(=O)N1CCC(c2c(C(=O)N3CCN(c4ccccc4F)CC3)cnn2C(C)(C)C)CC1	none (no result: HCV inhibitor)
CCS(=O)(=O)c1ncc(Cl)c(C(=O)Nc2ccc(C)cc2)n1	FMDV antiviral 14.1µM, VACV mCherry inh inconclusive, HCMV antiviral -100.5, HCV inhibitor inconclusive, VACV Venus inh inconclusive
Cc1nn(Cc2ccc(Cl)cc2Cl)c(C)c1NC(=O)C1C2CCC(O2)C1C(=O)O (configuration not stated)	FMDV antiviral inconclusive, VACV mCherry inh inconclusive, HCMV antiviral -64, HCV inhibitor inconclusive
COc1ccccc1/C=C/c1ccc2cccc(O)c2n1	VACV mCherry inh inconclusive, HCV inhibitor inconclusive
CCN(c1ccccc1)S(=O)(=O)c1ccc2c(c1)N(C(C)=O)CCS2	none (no result: VACV mCherry inh, VACV Venus inh)
COCCNC(=O)/C(C#N)=C/c1ccc(O)c([N+](=O)[O-])c1	none
Cc1cc(NC(=O)Cn2nc([N+](=O)[O-])c(Br)c2C)no1	none
Cc1ccc(NC(=O)c2oc3ccc(S(=O)(=O)N4CCOCC4)cc3c2C)c(C)c1	none
C(=N/n1c2ccccc2c2ccccc21)/c1ccco1	HCV inhibitor 8.91µM, VACV Venus inh inconclusive (no result: VACV mCherry inh)
O=C(NCCSCc1ccc(Cl)cc1Cl)c1ccc(CN2CCOCC2)cc1	FMDV antiviral inconclusive, HCMV antiviral inconclusive, HCV inhibitor 11µM, VACV Venus inh inconclusive
COc1ccccc1NC(=O)CCn1cnc2ccccc2c1=O	none (no result: HCV inhibitor)
CCCCC(=O)Nc1cc(OC)c(NC(=S)Nc2ccc(OC)cc2)cc1OC	HCV inhibitor inconclusive (no result: VACV mCherry inh, VACV Venus inh)
Cc1noc(C(=O)NCc2ccccc2)c1Cl	none
O=C(Nc1ccon1)c1cc2c(s1)CCCC2	none (no result: VACV mCherry inh, VACV Venus inh)
Cc1c(C#N)c(NC(=O)CCl)n(Cc2cccs2)c1C	FMDV antiviral 20µM, HCMV antiviral -92.6, HCV inhibitor inconclusive (no result: VACV mCherry inh, VACV Venus inh)
CSc1ccccc1NC(=O)Cc1ccccc1	none
COc1cccc(NC(=O)c2cnc(SCC(=O)NCc3ccc4c(c3)OCO4)n(C)c2=O)c1	FMDV antiviral inconclusive
COc1cccc(NS(=O)(=O)c2ccc3c(c2)CCCN3C(=O)C2CCC2)c1	none (no result: HCV inhibitor)
CCOCCOC(=O)c1[nH]c2c(c1C)C(=O)CC(c1cccs1)C2 (configuration not stated)	HCMV antiviral -81, VACV Venus inh inconclusive
COc1c(S(=O)(=O)N2CCCCC2)ccc2c(S(=O)(=O)N3CCCCC3)cccc12	HCMV antiviral -85.5, HCV inhibitor inconclusive (no result: VACV mCherry inh, VACV Venus inh)
CCCn1nc(NC(=O)c2cccs2)c2cc3ccc(C)cc3nc21	HCV inhibitor 14µM (no result: VACV mCherry inh, VACV Venus inh)
O=C1C(Cl)=C(NC(=O)c2ccccc2)C(=O)C(Cl)=C1NC(=O)c1ccccc1	FMDV antiviral 28.2µM, VACV mCherry inh inconclusive, HCMV antiviral inconclusive, HCV inhibitor inconclusive, VACV Venus inh inconclusive
Cc1c(Cl)sn(-c2ccc(Cl)cc2)c1=O	FMDV antiviral inconclusive, VACV mCherry inh inconclusive, HCMV antiviral -100.8, HCV inhibitor 2.51µM, VACV Venus inh inconclusive
COc1ccc(NC(=O)CC23CC4CC(CC(Br)(C4)C2)C3)c(OC)c1	none
NC(=O)COc1ccccc1C(=O)Nc1ccccc1	none (no result: FMDV antiviral, HCMV antiviral, HCV inhibitor)
CCCc1cnc(NCCNCC(O)COc2ccc(Cl)c(Cl)c2)nc1 (configuration not stated)	FMDV antiviral inconclusive, VACV mCherry inh inconclusive, HCMV antiviral -98.3, HCV inhibitor inconclusive
Oc1ccc(Nc2ncnc3scc(-c4ccccc4)c23)cc1	FMDV antiviral inconclusive, HCMV antiviral -64, HCV inhibitor 8.9µM
CC(C)Oc1cc(F)ccc1-c1cc(C(=O)Nc2cccc(C(F)(F)F)c2)[nH]n1	FMDV antiviral inconclusive, HCMV antiviral -64 (no result: HCV inhibitor)
COCCn1c(C)cc(C2=NNC(=Nc3ccccc3F)SC2)c1C	FMDV antiviral inconclusive, HCMV antiviral -73.0
O=C(CCCCCNc1nc(=S)[nH]c2ccccc12)NCCc1ccccc1	VACV mCherry inh inconclusive, HCV inhibitor inconclusive, VACV Venus inh inconclusive
